These results are taken from PubChem BioAssay AID588720 (NMMLSC, 2011).

Measured potencies and affinities stand elsewhere. Active and inactive are the calls of the source.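 Rule for the calls: active = good curve fit with EC50 under 10 µM, EC50 error below a tenth of EC50, span above a set limit; inactive = the rest.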

Sequence of Beta-adrenergic receptor kinase 1 (Homo sapiens) (P25098 whole entry, looked up): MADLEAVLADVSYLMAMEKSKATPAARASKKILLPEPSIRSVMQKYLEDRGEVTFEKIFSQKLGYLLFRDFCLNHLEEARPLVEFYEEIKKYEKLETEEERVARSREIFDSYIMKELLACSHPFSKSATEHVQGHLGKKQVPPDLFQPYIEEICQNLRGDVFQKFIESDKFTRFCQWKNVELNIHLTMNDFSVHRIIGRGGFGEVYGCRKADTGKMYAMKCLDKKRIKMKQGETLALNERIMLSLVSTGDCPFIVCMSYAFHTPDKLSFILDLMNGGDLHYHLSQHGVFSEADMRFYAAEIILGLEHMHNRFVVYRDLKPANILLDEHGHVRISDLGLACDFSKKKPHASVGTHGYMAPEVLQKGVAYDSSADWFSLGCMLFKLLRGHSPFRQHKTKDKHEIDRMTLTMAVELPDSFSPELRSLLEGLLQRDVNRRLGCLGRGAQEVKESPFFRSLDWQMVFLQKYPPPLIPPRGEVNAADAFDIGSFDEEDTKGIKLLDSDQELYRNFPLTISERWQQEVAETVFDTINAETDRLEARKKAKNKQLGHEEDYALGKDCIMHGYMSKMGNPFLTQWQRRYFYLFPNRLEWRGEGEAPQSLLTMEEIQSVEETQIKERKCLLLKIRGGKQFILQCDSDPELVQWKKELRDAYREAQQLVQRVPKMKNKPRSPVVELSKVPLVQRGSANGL

The assay concerns the target Beta-adrenergic receptor kinase 1 (Homo sapiens) (UniProt P25098). Put plainly: blockers of aptamer binding to GRK2 – biochemical, flow cytometry beads, FAM-aptamer, powder set 1, dose response (AID 588720). Particulars: biotinylated GRK2 beads, FAM-aptamer displacement; series mostly up to 100 µM. For orientation: In flow cytometry, cells or beads pass a laser one at a time.
`Cc1ccc(CCNC(=O)CCS(=O)(=O)c2ccc(Br)cc2)cc1`: the outcome was inactive.

Consider `Cc1cc2ccccc2n1CCNC(=O)c1cccs1`, for which the call was inactive.

Regarding `COC(=O)c1ccccc1NC(=O)CCS(=O)(=O)c1ccc(Br)s1`, the compound was called inactive.

`Cc1cc2ccccc2n1CCNC(=O)C(C)Oc1ccccc1` (configuration not stated): the call was inactive.

As to `CC(=O)N1CCN(Cc2nc3cc(Cl)ccc3c(=O)[nH]2)CC1`, the result was inactive.

Regarding `O=C(CN1CCc2ccccc21)NC(=O)NCc1ccccc1`, the result was inactive.

As to `O=C(O)C1CC(=O)N(c2ccc3c(c2)OCCO3)C1` (configuration not stated), the compound was classed as inactive.
